Our source for the activity change, negative = inhibition and Potency values is PubChem BioAssay AID1645882 (National Center for Advancing Translational Sciences (NCATS), 2021).

SMILES strings stand for the structures. Values joined by “and” are separate entries in the source; they are usually repeats but may differ in a detail not shown here. Equal entries are not always repeated. About 120 (0.75%) of roughly 16,000 compounds were called active. Roughly 4% stayed inconclusive and do not appear here. The call rests on the fitted dose curve; in most records, active means well fitted inhibition curve with a large enough effect; inconclusive means small, poorly fitted or top-dose-only effect; inactive means no such curve, though single readings can be large or run the other way. Shown is part of a subset that was picked to be rich in actives. Where a call stands in place of a potency, no number is given. Where a structure was tested more than once in an assay, its records may differ in their call.
Potency means the concentration at half of the fitted maximal effect.

Sequence of Rap guanine nucleotide exchange factor 3 (Homo sapiens) (O95398 whole entry, looked up): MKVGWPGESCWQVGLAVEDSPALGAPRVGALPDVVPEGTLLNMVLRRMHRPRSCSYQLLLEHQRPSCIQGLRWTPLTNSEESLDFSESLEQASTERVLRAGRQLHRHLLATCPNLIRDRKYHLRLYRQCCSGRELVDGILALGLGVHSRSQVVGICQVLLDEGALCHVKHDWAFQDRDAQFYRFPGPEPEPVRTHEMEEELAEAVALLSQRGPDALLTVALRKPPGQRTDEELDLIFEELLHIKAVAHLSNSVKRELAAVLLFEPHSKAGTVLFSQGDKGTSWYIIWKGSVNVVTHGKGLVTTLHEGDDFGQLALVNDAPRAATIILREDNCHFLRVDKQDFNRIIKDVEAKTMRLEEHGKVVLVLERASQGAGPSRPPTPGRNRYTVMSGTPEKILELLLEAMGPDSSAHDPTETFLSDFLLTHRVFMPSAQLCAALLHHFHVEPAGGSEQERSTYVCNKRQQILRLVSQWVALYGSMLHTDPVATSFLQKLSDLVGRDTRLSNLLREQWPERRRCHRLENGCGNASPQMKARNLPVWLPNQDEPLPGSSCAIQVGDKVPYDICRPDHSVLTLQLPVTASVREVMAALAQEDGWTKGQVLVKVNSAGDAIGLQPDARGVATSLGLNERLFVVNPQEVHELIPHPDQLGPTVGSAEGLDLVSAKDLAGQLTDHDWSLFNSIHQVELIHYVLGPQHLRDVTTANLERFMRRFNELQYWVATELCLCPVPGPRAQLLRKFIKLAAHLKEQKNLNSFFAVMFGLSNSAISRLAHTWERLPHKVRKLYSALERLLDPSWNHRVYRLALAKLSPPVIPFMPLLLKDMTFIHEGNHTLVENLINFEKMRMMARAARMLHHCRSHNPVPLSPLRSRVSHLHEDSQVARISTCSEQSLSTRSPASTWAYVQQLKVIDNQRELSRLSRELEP

In the test the target is Rap guanine nucleotide exchange factor 3 (Homo sapiens) (UniProt O95398). In words: Validation qHTS for antagonist of cAMP-regulated guanine nucleotide exchange factor 3 (EPAC1). Further: nearly all actives have a fitted effect of over 75% in size. The note with it: EPAC1 Rap1B-BODIPY-GDP exchange, fluorescence; series mostly up to 150 µM. A digest of the protocol:
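EPAC1 (100 nM) mixed with 250 nM RAP1B-BODIPY-GDP and 50 uM GDP; compounds in concentration series, 5 min at room temperature. Fluorescence (ex 480/em 540 nm) read every 5 min for 30 min; normalized to ATA control and DMSO.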
For orientation: Quantitative high-throughput screening tests each substance at several concentrations.
Take `CC1(C)S[C@@H]2[C@H](NC(=O)C(N)c3ccccc3)C(=O)N2[C@H]1C(=O)OC1OC(=O)c2ccccc21` (stereo partly specified): the activity change, negative = inhibition was 8.83% [at 75.8 µM] (inactive). Consider `O=c1oc2c(O)c(O)cc3c(=O)oc4c(O)c(O)cc1c4c23`, for which the Potency entry was “inactive and 25.1 µM (active)”. The same measure, in the same setting: under `Cc1nc(N=Nc2ccc(S(=O)(=O)O)cc2S(=O)(=O)O)c(COP(=O)(O)O)c(C=O)c1O` stands “inactive and 12.6 µM (active)”. In the case of `C=C1c2cccc(O)c2C(O)=C2C(=O)[C@]3(O)C(O)=C(C(N)=O)C(=O)C(N(C)C)C3C(O)C12` (stereo partly specified), the Potency result was “inactive”. On the same count and under the same terms, with `Cc1cc2c(cc1C)N[C@]1(C[C@H]3CCCC(=O)N4CC[C@@H](C1)[C@@H]34)C(=NCc1ccccc1)N2` the entry was “inactive”; with `C=C1c2c(Cl)ccc(O)c2C(O)=C2C(=O)[C@]3(O)C(O)=C(C(N)=O)C(=O)C(N(C)C)C3C(O)C12` (stereo partly specified), “inactive”. Take `COc1cc(=O)n2c(c1C(=O)N(C)Cc1ccsc1)CCN(Cc1c(C)nc3sccn13)CC2`: the Potency result was “inactive”. Still for that read-out and setting: with `CCOC(=O)Cc1cccc(-c2cc(CCCCCCc3ccc(O[C@H]4O[C@H](COC(C)=O)[C@@H](OC(C)=O)[C@H](OC(C)=O)[C@@H]4OC(C)=O)c(-c4cccc(CC(=O)OCC)c4)c3)ccc2O[C@H]2O[C@H](COC(C)=O)[C@@H](OC(C)=O)[C@H](OC(C)=O)[C@@H]2OC(C)=O)c1` the entry was “inactive”. The same measure, in the same setting: under `O=C1c2c(O)cccc2[C@@H]([C@@H]2O[C@H](CO)[C@@H](O)[C@H](O)[C@H]2O)c2cc(CO)cc(O)c21` stands “inactive”; under `COc1ccc(C(=O)N2CCC3(CC2)CN(c2ncccn2)C3)cc1`, “inactive”. Same read-out and setting: under `O=C[C@H](O)[C@@H](O)[C@H](O[C@H]1O[C@H](CO)[C@@H](O[C@H]2O[C@H](CO)[C@@H](O)[C@H](O)[C@H]2O)[C@H](O)[C@H]1O)[C@H](O)CO` stands “inactive”; under `Oc1cc(O)c2c(c1)O[C@H](c1ccc(O)c(O)c1)[C@H](O)C2`, 79.4 µM (active); under `COc1ccccc1CNc1nc(-c2ccc(N(C)C)cc2)nc2ccccc12`, “inactive”. For the molecule `COc1ccccc1CCn1c(=O)cnc2cncnc21`, the Potency result is “inactive”.

Regarding `CCCc1c(OCCCOc2ccc(OCC(=O)O)cc2)ccc(C(C)=O)c1O`, the Potency entry is “inactive”. For the molecule `CC(=O)[C@H](CC(C)C)NC(=O)[C@@H](CC(C)C)NC(=O)[C@H](CC(C)C)NC(=O)OCc1ccccc1`, the Potency entry is “inactive”. Consider `CN1CCN(CCCN2c3ccccc3Sc3ccccc32)CC1`, for which the Potency result was “inactive”. On to `CN1CCN(c2ncc3nc(-c4ccccc4)c(=O)n(CCC#N)c3n2)CC1`, for which the Potency result is “inactive”. As for `Nc1c(S(=O)(=O)O)cc(Nc2ccc(Nc3nc(Cl)nc(Nc4ccc(S(=O)(=O)O)cc4)n3)c(S(=O)(=O)O)c2)c2c1C(=O)c1ccccc1C2=O`, the Potency was 22.4 µM (active).

With `COc1cccc(Cn2c(=O)c(-c3ccc(F)c(F)c3)nc3cncnc32)c1`, the Potency entry was “inactive”.

In the case of `CC(C)C(N)C(=O)NC(Cc1c[nH]c2ccccc12)C(=O)O` (stereo unspecified), the Potency entry is “inactive”.

For the molecule `Cc1cccc2[nH]cc(/C=C3/C=Nc4ccccc43)c12`, the Potency result is “inactive”. Still for that read-out and setting: with `Cc1cc2ccccc2c[n+]1CC(=O)c1ccc(F)cc1` the entry was “inactive”; with `O=c1c(O)c(-c2ccc(O)c(O)c2)oc2cc(O)cc(O)c12`, “inactive and 79.4 µM (active)”; with `O=C(c1cccnc1)C1CCCN(Cc2ccc3c(c2)CN(C(=O)c2cccc(Cl)c2)CCO3)C1` (stereo unspecified), “inactive”. Turning to `C1=C(c2ccc3c(c2)CN(Cc2cccn2-c2ncccn2)CCO3)Cc2ccccc21`, the Potency result was “inactive”. Same read-out and setting: with `O=S(=O)(O)c1cc(N=C=S)ccc1/C=C/c1ccc(N=C=S)cc1S(=O)(=O)O` the figure was 35.5 µM (active); with `COc1ccc(-n2c(=O)c(-c3ccc(F)cc3)nc3cnc(N4CCNCC4)nc32)cc1`, “inactive”; with `COc1ccc(-c2nc3cnc(N(C)C)nc3n(C)c2=O)cc1`, “inactive”. For the molecule `O=c1c(-c2ccccc2)coc2cc(O)cc(O)c12`, the Potency is 79.4 µM (active). Same read-out and setting: with `O=C(Nc1nccs1)[C@@H]1CC=C[C@@H]2CCN(Cc3ccccc3)C(=O)[C@@H]21` the entry was “inactive”; with `Cc1ccc(C(=O)Nc2cccc(-c3nc(CNC(=O)c4ccc(F)cc4Cl)c(C)o3)c2)s1`, “inactive”.

Turning to `N#C/C(=C\c1c[nH]c2ccccc12)C(=O)c1ccc(O)c(O)c1`, the Potency entry was “inactive”. As for `FC(F)(F)c1ccccc1-c1cncnc1NCCc1cnc[nH]1`, the Potency result is “inactive”.

With `O=C(c1nc2ncccn2n1)N1CCOc2ccc(C(O)C(c3ccccc3)c3ccccc3)cc2C1` (stereo unspecified), the Potency result was “inactive”. Consider `CCOc1nc2cccc(C(=O)OC(C)OC(=O)OC3CCCCC3)c2n1Cc1ccc(-c2ccccc2-c2nn[nH]n2)cc1` (stereo unspecified), for which the Potency is 89.1 µM (active). The same measure, in the same setting: with `CS(=O)(=O)Nc1cccc(-c2nccc(NCc3cccs3)n2)c1` the entry was “inactive”; with `O=c1cc(-c2ccc(O)c(O)c2)oc2cc(O)cc(O)c12`, 50.1 µM (active) and 39.8 µM (active). On the same count and under the same terms, under `O=C1Nc2ccc(I)cc2/C1=C/c1cc(Br)c(O)c(Br)c1` stands 89.1 µM (active) and 79.4 µM (active) and inactive; under `C[C@@H]1NC(=O)OC1c1ccco1` (stereo partly specified), “inactive”; under `O=C(c1n[nH]c2c1CCCC2)N1CCOc2ccc(C(O)C3CCCCC3)cc2C1` (stereo unspecified), “inactive”. The same measure, in the same setting: with `Cc1c(C(=O)N(C)C(C)C)sc2ncnc(NCCCN3CCOCC3)c12` the entry was “inactive”.

As to `CCCCCCCCCCCCCCCC[N+](C)(C)Cc1ccccc1`, the Potency was 112 µM (active).

As to `C/C(N[C@@H]1CSCC1O)=C1/C(=O)CC2[C@@H]1C2(C)C` (stereo partly specified), the Potency entry was “inactive”.

Turning to `CCC1CN(CCNC(=O)c2ccccc2-n2cccn2)Cc2cc(OC)ccc2O1` (stereo unspecified), the Potency entry is “inactive”. In the case of `C=CC1=C(C)C2=CC3=NC(=C(CC(=O)[O-])C4=NC(=C(C)C4=C([O-])[O-])C=c4[n-]c(c(C)c4CC)=CC1=N2)C(CCC(=O)[O-])C3C.[Cu+2].[Na+].[Na+].[Na+]` (stereo unspecified), the Potency was 89.1 µM (active). Still for that read-out and setting: under `CC#CCC(C)[C@H](O)/C=C/[C@@H]1[C@H]2c3cccc(CCCC(=O)O)c3O[C@H]2C[C@H]1O` (stereo partly specified) stands “inactive”; under `CC(C)C[C@@H](CO)N1CCN(CCc2ccccc2)CCC1=O`, “inactive”; under `Cn1cccc1C(=O)N1CCC[C@@]2(CCN(c3ncccn3)C2)C1`, “inactive”. For `CC1O[C@@H](O[C@H]2C(Oc3cc(O)c4c(=O)cc(-c5ccc(O)cc5)oc4c3)OC(CO)C(O)C2O)C(O)C(O)C1O` (stereo partly specified), the Potency result is “inactive”. Same read-out and setting: under `Nc1nc2c(c(=O)[nH]1)N(C=O)C(CNc1ccc(C(=O)NC(CCC(=O)O)C(=O)O)cc1)CN2` (stereo unspecified) stands “inactive”; under `CCCOC(=O)c1cc(O)c(O)c(O)c1`, “inactive”. On the same count and under the same terms, under `N[C@H](C(=O)O)c1cc(O)cc(O)c1` stands “inactive”.

With `Cc1ccc2c(/C=C/c3ccc(N(C)C)cc3)ccnc2c1C`, the Potency entry was “inactive”. On to `Cn1cccc1C(=O)N1CCC[C@@]2(CCN(c3cccc(-c4ccccc4)c3)C2)C1`, for which the Potency entry was “inactive”. The same measure, in the same setting: under `COc1cc(CN2CCOc3ccc(CN4CCC(O)(c5cccnc5)CC4)cc3C2)cc(OC)c1` stands “inactive”; under `Cc1cc(C)n(-c2cccc(C(=O)NCC3Cc4cccc(-c5cccnc5)c4O3)c2)n1` (stereo unspecified), “inactive”.

As for `Cc1ccc(-c2ccnc(-n3ncc(C(=O)NCCN4CCOCC4)c3C3CC3)n2)o1`, the Potency result is “inactive”.

Take `CC(C)CCCC(C)C1CCC2C3CC=C4CC(=O)CC[C@@]4(C)C3CC[C@@]12C` (stereo partly specified): the Potency entry was “inactive”. On to `N#C/C(=C\c1ccc(O)c(O)c1)C(=O)c1ccc(O)c(O)c1`, for which the Potency result was “inactive”. The same measure, in the same setting: under `CC1CN(CC(=O)NCCc2ccncc2)Cc2ccccc2O1` (stereo unspecified) stands “inactive”. Still for that read-out and setting: under `CC(=O)N1CCC2(CC1)CN(c1cccc(-c3ccccc3)c1)C2` stands “inactive”; under `CCC(=O)c1c(O)cc(O)cc1O`, “inactive”; under `O=C(Nc1ccc(S(=O)(=O)N2CCOCC2)cc1)c1cc(Cl)ccc1NS(=O)(=O)c1ccc(Cl)s1`, 112 µM (active). On the same count and under the same terms, under `Cc1ccc(C2(O)CCN(CCCC(=O)c3ccc(F)cc3)CC2)cc1` stands “inactive”; under `N#C/C(=C\c1ccc(O)c(O)c1)C(=O)NCCCc1ccccc1`, 63.1 µM (active) and inactive.

With `CN(C)C(=O)CCSC(SCCC(=O)O)c1cccc(/C=C/c2ccc3ccc(Cl)cc3n2)c1` (stereo unspecified), the Potency result is “inactive”. With `CCC(C(=O)NC(N)=O)c1ccccc1` (stereo unspecified), the Potency result is “inactive”.

Consider `Oc1ccc2c(c1)OC(c1ccc(O)c(O)c1)C(O)C2` (stereo unspecified), for which the Potency entry is “inactive”. The same measure, in the same setting: with `Cc1cc(C(C#N)c2ccc(Cl)cc2)c(Cl)cc1NC(=O)c1cc(I)cc(I)c1O` (stereo unspecified) the figure was 50.1 µM (active). In the case of `N#C/C(=C\c1ccc(O)c(O)c1)C(=O)Nc1ccccc1`, the Potency was 79.4 µM (active) and inactive.

For the molecule `CC1CC[C@@]2(C(=O)O)CCC3(C)C(=CCC4[C@]5(C)CC(O)C(O)[C@](C)(CO)C5C(O)C[C@@]43C)C2C1C` (stereo partly specified), the Potency result is “inactive”. As to `C[C@H](NC(=O)/C(C#N)=C/c1ccc(O)c(O)c1)c1ccccc1`, the Potency was 89.1 µM (active) and inactive. On the same count and under the same terms, with `CCCCCCCCCCCCC(C(=O)O)C(C)C(=O)O` (stereo unspecified) the entry was “inactive”; with `Oc1cc(O)c2c(c1)OC(c1cc(O)c(O)c(O)c1)C(O)C2` (stereo unspecified), “inactive”.

As to `COc1ccc2c(c1)c(CC(=O)O)c(C)n2Cc1ccc(Cl)cc1`, the Potency entry was “inactive”. `OC(c1ccc2c(c1)CN(Cc1c[nH]c3ccccc13)CCO2)c1ccccn1` (stereo unspecified): the Potency entry was “inactive”. In the case of `O=c1cc(-c2ccc(O)cc2)oc2cc(O)cc(O)c12`, the Potency result is “inactive”. On the same count and under the same terms, with `CC(C)=CCC1=C(O)c2ccccc2C(=O)C1=O` the entry was “inactive”; with `c1csc(CNc2ncncc2-c2ccoc2)c1`, “inactive”; with `COc1cc([C@@H]2c3cc4c(cc3C(OC3OC5COC(C)OC5C(O)C3O)C3COC(=O)[C@@H]32)OCO4)cc(OC)c1O` (stereo partly specified), “inactive”. Take `CC(C)=CCc1c2c(c(O)c3c(=O)c(O)c(-c4ccccc4)oc13)C=CC(C)(C)O2`: the Potency result was “inactive”. As for `COc1ccc(-c2coc3cc(O)cc(O)c3c2=O)cc1`, the Potency result was “inactive”.

For `Cc1nc(N=Nc2cc(S(=O)(=O)O)c3cc([N+](=O)[O-])cc(S(=O)(=O)O)c3c2)c(COP(=O)(O)O)c(C=O)c1O`, the Potency result is “inactive”.

On to `CO[C@H]1C=CO[C@@]2(C)Oc3c(C)c(O)c4c(O)c(c(C=NN5CCN(C)CC5)c(O)c4c3C2=O)NC(=O)C(C)=CC=C[C@H](C)[C@H](O)[C@@H](C)[C@@H](O)[C@@H](C)[C@H](OC(C)=O)[C@H]1C`, for which the activity change, negative = inhibition is 11% [at 39.6 µM] (inactive).

As for `Cc1c(C)c2c(c(C)c1O)CC[C@@](C)(CCC[C@H](C)CCC[C@H](C)CCCC(C)C)O2`, the Potency result is “inactive”.

Regarding `COc1ccc(SC[C@H](C)CN2CC[C@H](C(C)(C)C)CCC2=O)cc1`, the Potency entry is “inactive”. On the same count and under the same terms, under `CN(C)c1ccc(/C=C2/C(=O)Nc3ccccc32)cc1` stands “inactive”; under `O=C(Nc1ccc(C(=O)Nc2ccc(C(=O)Nc3ccc(S(=O)(=O)O)c4cc(S(=O)(=O)O)cc(S(=O)(=O)O)c34)cc2)cc1)Nc1ccc(C(=O)Nc2ccc(C(=O)Nc3ccc(S(=O)(=O)O)c4cc(S(=O)(=O)O)cc(S(=O)(=O)O)c34)cc2)cc1`, 39.8 µM (active) and 8.91 µM (active); under `COc1cccc(-c2nc(N3CCNCC3)c3ccccc3n2)c1`, “inactive”. Still for that read-out and setting: with `CC1O[C@@H](O[C@@H]2C(O)C[C@H](O[C@@H]3C(O)C[C@@H](OC4CC[C@@]5(C)C6CC(O)[C@@]7(C)C(C8=CC(=O)OC8)CC[C@@]7(O)C6CC[C@@H]5C4)OC3C)OC2C)CC(O)[C@H]1O` (stereo partly specified) the entry was “inactive”.
